From PubChem BioAssay AID434958 (Southern Research Specialized Biocontainment Screening …, 2010) come the findings set out here.

Screen size: about 1,200 compounds; about 400 (33%) were called active. A selection follows. Potency and affinity values are given separately. Unmarked numbers belong to inactive results. The rule behind the calls is not given here.

This test is described as follows: mammalian cell cytotoxicity, dose response, cytotoxicity control (AID 434958).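 Note: cells exposed to compound for 72 hours before readout.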 As to conditions: cytotoxicity counter-screen; series mostly up to 40 µM; viability: at the top concentration.
For the molecule `O=C(OCC(=O)c1ccc[nH]1)C1=COCCO1`, the “viability” value is 87.2%.
In the case of `COc1ccc(C(=O)n2c(SC)nc3cc4c(cc32)OCCO4)cc1` it was 100%; in that of `Cc1ccc(OC(=O)COc2ccccc2)c(-n2nc3ccccc3n2)c1`, 97.4%.
For the molecule `N#Cc1c(SCC(=O)O)nc(N2CCCCC2)c2c1CCCC2`, the “viability” value was 110%.
For `Cc1cccc(C)c1OCC(=O)NNC(=O)CNC(=O)c1ccc(OC(F)F)cc1` the value was 100%.
For `CCn1c(SCc2nc(-c3cccs3)no2)nnc1-c1c[nH]c2ccccc12` the value was 87.2%; for `C=C(C)COc1ccc(-c2nc(N)ncc2Oc2ccc(OC)cc2)c(O)c1`, 91.4%.
In the case of `COc1cccc(CNC(=O)C(Cc2ccccc2)n2cccc2)c1` (configuration not stated) it was 95.7%.
For the molecule `CC(=O)C1=C(C)NC(SCC(=O)c2ccccc2)=C(C#N)C1CC(C)C` (configuration not stated), the “viability” value is 88.6%.
In the case of `Nc1nc2ccccc2n1C(=O)c1cccs1` it was 83.8%; in that of `COCCNC(=O)COc1ccc(Oc2ccccc2)cc1`, 94.3%.
Regarding `O=C(COc1ccccc1)NNC(=O)c1cc2ccccc2oc1=O`, the “viability” value was 104%.
In the case of `O=C1Nc2c(ccc(Cl)c2Cl)C(=O)C1(F)c1ccccc1` (configuration not stated) it was 83.8%; in that of `CCOC(=O)c1cnn(-c2ncnc3sc4c(c23)CCC4)c1N`, 95.2%; in that of `Cc1cc(C(=O)Nc2ccc(Br)cc2F)n(-c2ccccc2)n1`, 98.6%.
Consider `Cc1cc(=O)n2c(-c3ccccc3C)n[nH]c2n1`, for which the “viability” value was 92.6%.
In the case of `Cc1ccc(NC(=O)/C=C\C(=O)O)c([N+](=O)[O-])c1`, the “viability” value is 116%.
For `CC(=O)Nc1ccc(S(=O)(=O)Nc2cccc3cccnc23)cc1` the value was 99.3%.
For `Cc1ccc(C)c(SCC(=O)OCC(=O)N2CC(C)OC(C)C2)c1` (configuration not stated) the value was 95.7%.
For `COc1ccccc1CNC(=O)COC(=O)C1=COCCO1` the value was 108%; for `O=C(CC1SC(=O)NC1=O)Oc1ccc(/C=N/NC(=O)c2ccccc2O)cc1` (configuration not stated), 100%; for `Cc1oc(C(C)(C)C)cc1C(=O)Nc1ccc2c(c1)OCCO2`, 87.2%.
For `CCOC(=O)c1ccc(NC(=O)Cc2coc3cc4c(cc23)CCC4)cc1`, the “viability” value was 96.7%.
For `COc1ccc2[nH]c3c(c2c1)CCN=C3C` the value was 93.8%.
In the case of `O=C(COC(=O)C1CC1)c1c[nH]c2ccccc12` it was 101%.
As for `C=CCN(C(=O)CN1CCOCC1)c1nc(C)c(-c2ccccc2)s1`, the “viability” value is 86.4%.
For `N#CCOC(=O)/C=C/c1ccc2c(c1)OCO2` the value was 97.9%.
For `CCc1cc2c(-c3ccccc3)cc(=O)oc2cc1OC(C)C(C)=O` (configuration not stated) the value was 85.6%; for `COc1cc(NC(=O)c2cccc(Cl)c2)c(OC)cc1NC(=O)CN1CCCCC1`, 85%.
For `COc1ccc(NC(=O)c2cc(Br)ccc2Cl)c(OC)c1` the value was 102%; for `Cc1cccc(NC(=S)NC2CC3C=CC2C3)c1` (configuration not stated), 93.8%.
As to `CCSc1nnc(NC(=O)Cn2cnc3ccccc3c2=O)s1`, the “viability” value was 92.7%.
